Assay in all cases: DAPPL (digital affinity profiling via proximity ligation, sequencing); 10 mM Tris-HCl pH 7.5, 50 mM NaCl, 1 mM DTT, 4% glycerol, room temperature, 30 min; GST-TFs on glutathione beads, 16-mer random dsDNA library, 0.1% formaldehyde crosslink after washing; high values mean tight binding
Conditions in all cases: protein: recombinant; tags: N-terminal GST; dsDNA, one strand shown

One test addresses T1, FLI1 (Homo sapiens, UniProt Q01543 1-452).
T1 sequence: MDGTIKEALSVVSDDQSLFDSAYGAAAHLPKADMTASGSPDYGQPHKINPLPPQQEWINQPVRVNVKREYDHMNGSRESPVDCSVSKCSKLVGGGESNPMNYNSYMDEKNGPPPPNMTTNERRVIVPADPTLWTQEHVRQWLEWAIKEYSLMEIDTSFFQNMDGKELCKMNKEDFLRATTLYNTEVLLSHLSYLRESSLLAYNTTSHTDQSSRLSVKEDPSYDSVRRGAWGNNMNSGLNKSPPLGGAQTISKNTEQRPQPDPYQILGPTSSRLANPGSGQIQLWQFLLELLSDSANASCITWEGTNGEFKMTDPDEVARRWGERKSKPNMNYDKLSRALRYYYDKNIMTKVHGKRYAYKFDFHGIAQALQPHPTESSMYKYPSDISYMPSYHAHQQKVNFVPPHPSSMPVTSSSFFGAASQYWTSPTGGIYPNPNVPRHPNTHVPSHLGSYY
A digest of the protocol: (§1)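 Pools of DNA-barcoded human transcription factors, expressed in yeast as GST fusions on glutathione beads and combined with a tag-only sample, were incubated with 200 nmole of a 16-mer random double-stranded DNA library. Incubation took 30 min at room temperature in Tris/NaCl/DTT/glycerol buffer and was followed by washing, 0.1% formaldehyde crosslinking, proximity ligation (BsaI/T4 ligase, 1 h, 37 °C), PCR amplification and sequencing on an Illumina NextSeq500. Binding signal is the ratio of a hexamer's read frequency for a factor to its frequency for the tag-only sample.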

Another test has as its target T2, ELK1 (Homo sapiens, UniProt P19419 1-428).
T2 sequence: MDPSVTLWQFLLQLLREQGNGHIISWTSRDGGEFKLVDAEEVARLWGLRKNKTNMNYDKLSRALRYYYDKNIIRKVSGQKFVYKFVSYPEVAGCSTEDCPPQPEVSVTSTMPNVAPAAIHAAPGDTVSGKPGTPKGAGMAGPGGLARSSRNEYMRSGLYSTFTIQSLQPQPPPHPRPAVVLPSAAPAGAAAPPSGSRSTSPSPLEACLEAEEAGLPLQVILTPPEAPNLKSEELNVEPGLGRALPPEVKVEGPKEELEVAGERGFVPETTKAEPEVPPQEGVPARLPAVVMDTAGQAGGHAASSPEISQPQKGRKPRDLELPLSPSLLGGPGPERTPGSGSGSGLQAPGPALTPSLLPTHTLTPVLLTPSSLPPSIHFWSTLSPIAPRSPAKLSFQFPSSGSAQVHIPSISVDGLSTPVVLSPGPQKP
The essentials: as §1

A further test deals with T3, GABPA (Homo sapiens, UniProt Q06546 1-454).
T3 sequence: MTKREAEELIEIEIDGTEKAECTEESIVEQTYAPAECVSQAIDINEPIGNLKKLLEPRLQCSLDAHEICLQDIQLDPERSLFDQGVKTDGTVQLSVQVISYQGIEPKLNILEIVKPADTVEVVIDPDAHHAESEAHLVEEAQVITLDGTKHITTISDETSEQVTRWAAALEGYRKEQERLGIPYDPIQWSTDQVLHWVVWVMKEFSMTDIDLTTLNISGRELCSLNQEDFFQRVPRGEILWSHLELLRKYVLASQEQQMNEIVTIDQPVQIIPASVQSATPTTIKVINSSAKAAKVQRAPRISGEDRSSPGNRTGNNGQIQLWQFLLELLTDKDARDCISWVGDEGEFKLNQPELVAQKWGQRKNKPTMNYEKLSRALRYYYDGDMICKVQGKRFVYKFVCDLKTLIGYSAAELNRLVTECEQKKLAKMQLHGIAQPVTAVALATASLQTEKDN
The essentials:
as §1

Another test concerns the target T4, ERG (Homo sapiens, UniProt P11308 1-479).
T4 sequence: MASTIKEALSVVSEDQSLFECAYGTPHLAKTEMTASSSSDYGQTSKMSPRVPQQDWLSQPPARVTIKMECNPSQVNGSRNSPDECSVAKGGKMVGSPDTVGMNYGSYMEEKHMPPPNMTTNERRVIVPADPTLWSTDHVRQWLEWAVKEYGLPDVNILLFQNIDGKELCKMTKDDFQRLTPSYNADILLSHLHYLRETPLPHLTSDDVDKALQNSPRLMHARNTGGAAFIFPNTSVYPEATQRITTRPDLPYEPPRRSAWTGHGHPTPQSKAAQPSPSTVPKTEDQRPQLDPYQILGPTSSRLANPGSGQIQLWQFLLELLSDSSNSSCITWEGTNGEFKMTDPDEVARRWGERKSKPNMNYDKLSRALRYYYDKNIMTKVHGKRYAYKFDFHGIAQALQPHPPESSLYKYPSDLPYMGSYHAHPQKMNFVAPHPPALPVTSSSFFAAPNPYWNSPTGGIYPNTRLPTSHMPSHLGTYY
A digest of the protocol:
as §1

The next test deals with ELF1 (Homo sapiens, UniProt P32519 1-619). The essentials: as §1
Another test has as its target T5, EHF (Homo sapiens, UniProt Q9NZC4 1-300).
T5 sequence: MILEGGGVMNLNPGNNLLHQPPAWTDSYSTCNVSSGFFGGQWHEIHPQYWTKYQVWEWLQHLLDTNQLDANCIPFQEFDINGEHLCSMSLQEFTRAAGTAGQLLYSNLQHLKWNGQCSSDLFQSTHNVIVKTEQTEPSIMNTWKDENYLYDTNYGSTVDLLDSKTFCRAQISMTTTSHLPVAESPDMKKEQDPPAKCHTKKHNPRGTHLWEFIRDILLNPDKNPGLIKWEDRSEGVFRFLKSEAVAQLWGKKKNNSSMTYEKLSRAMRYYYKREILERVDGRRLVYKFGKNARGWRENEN
The essentials:
as §1

In another test the target is SPI1 (Homo sapiens, UniProt P17947 1-270). A digest of the protocol:
as §1

Another test deals with SPIB (Homo sapiens, UniProt Q01892 1-262). The essentials: as §1
Another test concerns the target T6, FEV (Homo sapiens, UniProt Q99581 1-238).
T6 sequence: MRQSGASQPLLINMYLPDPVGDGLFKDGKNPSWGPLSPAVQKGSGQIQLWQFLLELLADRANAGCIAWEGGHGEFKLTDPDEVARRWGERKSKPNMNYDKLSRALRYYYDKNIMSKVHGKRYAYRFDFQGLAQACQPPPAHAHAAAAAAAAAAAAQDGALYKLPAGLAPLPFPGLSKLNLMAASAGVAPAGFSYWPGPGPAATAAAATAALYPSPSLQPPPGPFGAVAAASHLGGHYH
The essentials:
as §1

The next test has as its target ETV5 (Homo sapiens, UniProt P41161 1-510). The essentials:
as §1

The next test concerns the target T7, SPIC (Homo sapiens, UniProt Q8N5J4 1-248).
T7 sequence: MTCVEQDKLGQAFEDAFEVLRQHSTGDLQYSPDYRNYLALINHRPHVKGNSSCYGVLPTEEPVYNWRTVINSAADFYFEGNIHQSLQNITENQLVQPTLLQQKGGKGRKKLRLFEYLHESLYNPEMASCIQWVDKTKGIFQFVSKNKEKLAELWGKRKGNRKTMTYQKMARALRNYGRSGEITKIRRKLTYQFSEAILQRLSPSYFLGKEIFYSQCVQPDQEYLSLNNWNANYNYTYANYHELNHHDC
The essentials:
as §1

In the next test the target is ELF4 (Homo sapiens, UniProt Q99607 1-663). A digest of the protocol:
as §1

The target in a further test is ETV1 (Homo sapiens, UniProt P50549 1-477). The essentials:
as §1

The next test concerns the target T8, ERF (Homo sapiens, UniProt P50548 1-548).
T8 sequence: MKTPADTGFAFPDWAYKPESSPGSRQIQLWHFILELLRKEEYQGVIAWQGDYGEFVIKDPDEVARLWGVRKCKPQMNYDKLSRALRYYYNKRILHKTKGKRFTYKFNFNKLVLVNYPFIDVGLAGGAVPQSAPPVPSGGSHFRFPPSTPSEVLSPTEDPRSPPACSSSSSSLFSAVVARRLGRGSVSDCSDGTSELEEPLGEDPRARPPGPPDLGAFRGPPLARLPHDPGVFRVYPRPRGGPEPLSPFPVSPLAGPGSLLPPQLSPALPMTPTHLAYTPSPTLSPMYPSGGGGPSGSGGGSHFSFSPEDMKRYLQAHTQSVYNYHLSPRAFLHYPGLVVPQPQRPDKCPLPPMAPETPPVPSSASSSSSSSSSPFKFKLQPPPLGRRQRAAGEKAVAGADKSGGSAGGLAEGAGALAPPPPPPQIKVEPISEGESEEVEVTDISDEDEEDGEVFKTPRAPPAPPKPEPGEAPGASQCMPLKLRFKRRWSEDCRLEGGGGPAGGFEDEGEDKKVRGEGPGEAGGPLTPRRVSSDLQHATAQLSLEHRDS
The essentials: as §1

The target in the next test is T9, ETV3L (Homo sapiens, UniProt Q6ZN32 1-361).
T9 sequence: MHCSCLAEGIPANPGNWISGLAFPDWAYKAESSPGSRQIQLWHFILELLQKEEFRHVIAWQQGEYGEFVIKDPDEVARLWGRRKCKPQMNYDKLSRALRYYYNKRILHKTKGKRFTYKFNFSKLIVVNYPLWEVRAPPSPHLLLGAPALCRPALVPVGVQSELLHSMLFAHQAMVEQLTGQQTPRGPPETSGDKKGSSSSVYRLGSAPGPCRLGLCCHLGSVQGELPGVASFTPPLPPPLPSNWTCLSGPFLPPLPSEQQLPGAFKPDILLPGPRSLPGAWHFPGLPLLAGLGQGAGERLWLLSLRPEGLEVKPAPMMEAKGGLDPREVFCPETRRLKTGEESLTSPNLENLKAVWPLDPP
The essentials:
as §1

The target of another test is T10, ETS2 (Homo sapiens, UniProt P15036 1-469).
T10 sequence: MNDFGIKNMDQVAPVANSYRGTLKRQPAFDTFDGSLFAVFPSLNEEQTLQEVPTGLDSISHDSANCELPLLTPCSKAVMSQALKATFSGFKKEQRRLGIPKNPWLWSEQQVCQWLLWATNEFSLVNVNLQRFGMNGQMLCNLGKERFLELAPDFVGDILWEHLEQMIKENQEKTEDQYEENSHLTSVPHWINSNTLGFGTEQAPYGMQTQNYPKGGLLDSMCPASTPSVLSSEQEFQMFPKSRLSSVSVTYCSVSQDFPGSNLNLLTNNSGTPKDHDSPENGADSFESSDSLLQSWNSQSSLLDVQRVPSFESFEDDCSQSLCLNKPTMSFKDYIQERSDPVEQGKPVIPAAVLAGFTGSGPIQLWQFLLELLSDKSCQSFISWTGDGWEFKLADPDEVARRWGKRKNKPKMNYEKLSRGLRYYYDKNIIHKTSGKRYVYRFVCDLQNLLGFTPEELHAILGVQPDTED
A digest of the protocol:
as §1

In the next test the target is T11, SPDEF (Homo sapiens, UniProt O95238 1-335).
T11 sequence: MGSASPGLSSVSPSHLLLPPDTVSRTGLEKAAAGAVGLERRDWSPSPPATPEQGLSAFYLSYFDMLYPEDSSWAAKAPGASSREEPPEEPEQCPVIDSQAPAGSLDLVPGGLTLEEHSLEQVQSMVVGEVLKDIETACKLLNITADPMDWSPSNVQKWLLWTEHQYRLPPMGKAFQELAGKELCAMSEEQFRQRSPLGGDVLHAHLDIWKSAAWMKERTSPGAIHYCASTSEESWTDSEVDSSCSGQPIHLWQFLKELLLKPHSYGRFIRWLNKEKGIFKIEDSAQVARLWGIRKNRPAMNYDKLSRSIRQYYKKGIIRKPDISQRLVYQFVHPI
The essentials:
as §1

For the next test, the target named is T12, ELF5 (Homo sapiens, UniProt Q9UKW6-2 1-255).
T12 sequence: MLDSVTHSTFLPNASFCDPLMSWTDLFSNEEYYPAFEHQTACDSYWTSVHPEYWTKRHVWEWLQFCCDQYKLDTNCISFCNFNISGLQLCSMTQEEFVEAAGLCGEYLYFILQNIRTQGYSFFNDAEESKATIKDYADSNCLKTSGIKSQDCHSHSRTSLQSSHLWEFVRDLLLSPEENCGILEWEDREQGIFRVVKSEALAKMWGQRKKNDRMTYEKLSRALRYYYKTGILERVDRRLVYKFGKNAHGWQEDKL
The essentials:
as §1

The target of another test is T13, ETV3 (Homo sapiens, UniProt P41162-2 1-143).
T13 sequence: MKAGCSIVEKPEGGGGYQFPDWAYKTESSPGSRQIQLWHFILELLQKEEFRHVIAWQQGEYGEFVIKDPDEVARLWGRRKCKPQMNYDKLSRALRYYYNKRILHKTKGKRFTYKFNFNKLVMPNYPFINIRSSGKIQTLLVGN
The essentials: as §1

A further test deals with ETV6 (Homo sapiens, UniProt P41212 1-452). The essentials:
as §1

Sequence of ETV1 (P50549 whole entry): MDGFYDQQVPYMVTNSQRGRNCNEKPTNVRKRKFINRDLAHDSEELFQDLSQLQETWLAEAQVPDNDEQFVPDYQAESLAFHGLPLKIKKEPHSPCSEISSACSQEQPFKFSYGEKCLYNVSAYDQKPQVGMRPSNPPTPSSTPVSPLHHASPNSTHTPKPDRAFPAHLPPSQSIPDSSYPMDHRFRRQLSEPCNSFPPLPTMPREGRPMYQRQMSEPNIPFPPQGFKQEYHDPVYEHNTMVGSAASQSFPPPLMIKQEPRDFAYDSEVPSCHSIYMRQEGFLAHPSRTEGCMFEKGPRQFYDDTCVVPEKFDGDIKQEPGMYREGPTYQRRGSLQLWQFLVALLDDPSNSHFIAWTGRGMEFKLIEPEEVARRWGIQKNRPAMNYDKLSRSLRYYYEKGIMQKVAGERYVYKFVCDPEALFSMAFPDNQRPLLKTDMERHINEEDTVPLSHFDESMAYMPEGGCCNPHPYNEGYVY
Sequence of SPIB (Q01892 whole entry): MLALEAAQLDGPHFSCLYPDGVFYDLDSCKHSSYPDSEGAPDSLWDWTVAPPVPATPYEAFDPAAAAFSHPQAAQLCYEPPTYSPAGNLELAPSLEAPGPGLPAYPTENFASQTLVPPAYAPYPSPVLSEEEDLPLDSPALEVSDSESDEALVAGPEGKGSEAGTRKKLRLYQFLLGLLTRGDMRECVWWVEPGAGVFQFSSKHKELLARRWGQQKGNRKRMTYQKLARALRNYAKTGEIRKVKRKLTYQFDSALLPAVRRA
Sequence of ELF1 (P32519 whole entry): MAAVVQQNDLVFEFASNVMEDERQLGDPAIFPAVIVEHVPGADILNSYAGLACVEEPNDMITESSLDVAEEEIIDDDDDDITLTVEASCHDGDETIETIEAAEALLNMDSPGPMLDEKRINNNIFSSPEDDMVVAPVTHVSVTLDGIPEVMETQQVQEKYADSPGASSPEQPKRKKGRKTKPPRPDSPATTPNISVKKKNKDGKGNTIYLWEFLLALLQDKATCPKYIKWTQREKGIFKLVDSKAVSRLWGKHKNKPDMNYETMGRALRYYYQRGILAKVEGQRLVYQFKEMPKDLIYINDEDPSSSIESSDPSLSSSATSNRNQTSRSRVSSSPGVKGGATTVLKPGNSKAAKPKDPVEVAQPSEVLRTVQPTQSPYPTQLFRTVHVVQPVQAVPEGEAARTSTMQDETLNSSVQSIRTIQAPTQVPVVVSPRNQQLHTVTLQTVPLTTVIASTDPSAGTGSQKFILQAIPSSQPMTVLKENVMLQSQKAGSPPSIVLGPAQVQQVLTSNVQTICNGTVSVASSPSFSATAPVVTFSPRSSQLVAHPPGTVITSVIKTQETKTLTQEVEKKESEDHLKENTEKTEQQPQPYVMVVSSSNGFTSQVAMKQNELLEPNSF
Sequence of ELF4 (Q99607 whole entry): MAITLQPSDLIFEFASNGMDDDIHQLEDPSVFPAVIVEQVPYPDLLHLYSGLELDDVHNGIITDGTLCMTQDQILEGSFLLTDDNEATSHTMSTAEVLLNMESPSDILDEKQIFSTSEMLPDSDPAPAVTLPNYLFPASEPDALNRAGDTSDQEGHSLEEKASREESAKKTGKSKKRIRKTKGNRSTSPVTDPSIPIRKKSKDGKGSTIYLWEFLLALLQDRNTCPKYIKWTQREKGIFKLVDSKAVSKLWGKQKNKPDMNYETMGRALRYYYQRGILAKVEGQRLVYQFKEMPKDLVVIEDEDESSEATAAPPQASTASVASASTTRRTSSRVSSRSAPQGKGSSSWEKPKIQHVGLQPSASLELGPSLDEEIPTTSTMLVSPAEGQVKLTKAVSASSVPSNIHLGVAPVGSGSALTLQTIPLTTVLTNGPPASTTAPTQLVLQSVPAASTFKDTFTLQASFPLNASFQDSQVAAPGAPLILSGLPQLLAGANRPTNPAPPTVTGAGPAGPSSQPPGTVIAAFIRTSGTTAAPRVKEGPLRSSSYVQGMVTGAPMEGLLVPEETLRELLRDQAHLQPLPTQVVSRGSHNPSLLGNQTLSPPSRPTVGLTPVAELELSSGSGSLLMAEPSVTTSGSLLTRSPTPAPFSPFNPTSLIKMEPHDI
Sequence of ETV5 (P41161 whole entry): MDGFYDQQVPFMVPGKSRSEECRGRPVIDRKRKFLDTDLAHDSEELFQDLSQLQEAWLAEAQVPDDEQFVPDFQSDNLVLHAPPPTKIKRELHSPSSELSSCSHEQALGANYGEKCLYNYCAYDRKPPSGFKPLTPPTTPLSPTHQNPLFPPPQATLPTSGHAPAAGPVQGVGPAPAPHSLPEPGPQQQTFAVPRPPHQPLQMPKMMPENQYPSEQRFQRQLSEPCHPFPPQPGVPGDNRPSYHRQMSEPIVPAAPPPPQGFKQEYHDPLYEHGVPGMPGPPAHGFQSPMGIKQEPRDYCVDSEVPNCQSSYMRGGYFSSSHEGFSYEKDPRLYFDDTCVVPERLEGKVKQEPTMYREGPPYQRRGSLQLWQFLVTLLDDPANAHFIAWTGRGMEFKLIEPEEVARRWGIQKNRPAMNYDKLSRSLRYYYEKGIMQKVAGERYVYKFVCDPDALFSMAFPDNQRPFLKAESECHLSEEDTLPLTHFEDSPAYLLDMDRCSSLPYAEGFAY
Sequence of ETV6 (P41212 whole entry): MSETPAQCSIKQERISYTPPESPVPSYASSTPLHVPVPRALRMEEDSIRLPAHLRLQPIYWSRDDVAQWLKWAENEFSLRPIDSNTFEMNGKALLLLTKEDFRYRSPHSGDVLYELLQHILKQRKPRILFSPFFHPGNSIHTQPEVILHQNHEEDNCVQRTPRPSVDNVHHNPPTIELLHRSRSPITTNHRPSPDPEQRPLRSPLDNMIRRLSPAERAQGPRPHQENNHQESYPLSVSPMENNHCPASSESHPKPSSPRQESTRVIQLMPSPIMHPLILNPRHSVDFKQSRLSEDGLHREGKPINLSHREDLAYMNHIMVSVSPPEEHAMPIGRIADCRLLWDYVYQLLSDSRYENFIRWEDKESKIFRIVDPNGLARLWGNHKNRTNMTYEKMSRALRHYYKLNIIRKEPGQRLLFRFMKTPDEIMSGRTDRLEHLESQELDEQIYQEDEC

For GTCTAC, the binding signal was 1.09 fold enrichment (6-mer frequency, TF over GST control) with FLI1; 1.08 fold enrichment (6-mer frequency, TF over GST control) with ELK1; 1.08 fold enrichment (6-mer frequency, TF over GST control) with GABPA; 1.05 fold enrichment (6-mer frequency, TF over GST control) with ERG; 1.05 fold enrichment (6-mer frequency, TF over GST control) with ELF1; 1.16 fold enrichment (6-mer frequency, TF over GST control) in the test with EHF. Besides, the binding signal with SPI1 is 1.12 fold enrichment (6-mer frequency, TF over GST control); in the test with SPIB, 1.03 fold enrichment (6-mer frequency, TF over GST control); with FEV, 1.08 fold enrichment (6-mer frequency, TF over GST control); with ETV5 it was 1.11 fold enrichment (6-mer frequency, TF over GST control); with SPIC it was 1.1 fold enrichment (6-mer frequency, TF over GST control); with ELF4 it was 1.09 fold enrichment (6-mer frequency, TF over GST control). The binding signal with ETV1 is 1.19 fold enrichment (6-mer frequency, TF over GST control); in the test with ERF it was 1.07 fold enrichment (6-mer frequency, TF over GST control); with ETV3L it was 1.26 fold enrichment (6-mer frequency, TF over GST control); with ETS2, 1.13 fold enrichment (6-mer frequency, TF over GST control); with SPDEF, 1.11 fold enrichment (6-mer frequency, TF over GST control); in the test with ELF5, 1.08 fold enrichment (6-mer frequency, TF over GST control). Further, the binding signal with ETV3 was 1.06 fold enrichment (6-mer frequency, TF over GST control); with ETV6, 1 fold enrichment (6-mer frequency, TF over GST control).

(Values after publication PMC7862700, “An all-to-all approach to the identification of sequence-specific readers for epigenetic DNA modifications on cytosine”.)
